Results from the supplement of paper PMC3334620.
In all, about 33,000 sequences were measured (“E-score (-0.5 to 0.5)”: median about -0.036, highest 2% from about 0.37 on). This is one part of a sample in which the highest values are shown more often than they occur.

The sequences below were run against T1, Yer064c (UniProt P40041) (assay: PBM E-score (8-mer binding enrichment) (E-score (-0.5 to 0.5)); higher = stronger / more preferred TF binding). Details: protein concentration: 200 nM; construct: GST-full length.
T1 sequence: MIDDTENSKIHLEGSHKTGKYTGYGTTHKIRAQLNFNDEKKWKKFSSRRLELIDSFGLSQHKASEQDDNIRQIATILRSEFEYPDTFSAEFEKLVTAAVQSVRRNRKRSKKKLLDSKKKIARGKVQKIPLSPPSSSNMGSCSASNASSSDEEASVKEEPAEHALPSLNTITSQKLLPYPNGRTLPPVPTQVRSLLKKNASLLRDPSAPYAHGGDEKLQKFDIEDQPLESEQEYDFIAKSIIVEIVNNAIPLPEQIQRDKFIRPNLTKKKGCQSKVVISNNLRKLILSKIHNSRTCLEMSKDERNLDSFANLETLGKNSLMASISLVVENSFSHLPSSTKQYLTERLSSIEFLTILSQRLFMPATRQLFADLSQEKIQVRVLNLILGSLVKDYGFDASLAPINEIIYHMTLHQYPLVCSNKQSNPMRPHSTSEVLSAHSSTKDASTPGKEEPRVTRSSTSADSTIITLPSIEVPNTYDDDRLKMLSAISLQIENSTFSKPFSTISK
Procedure, shortened: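 The E-score, a modified Wilcoxon-Mann-Whitney statistic, was computed by the Universal PBM Analysis Suite for every ungapped eight-base word pooled with its reverse complement. Scans behind it were normalised with masliner after bound GST-tagged yeast transcription factors were detected with fluorescent anti-GST. The proteins, at about 100-200 nM, had been applied to universal all-10-mer Agilent arrays made double-stranded by primer extension.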

**Q.** AAGAGTTG was tested. Which “PBM E-score” value did it give?
**A.** 0.0206

**Q.** With GGGCCCGA as the sequence, how does the “PBM E-score” value read?
**A.** -0.142

**Q.** Which “PBM E-score” value does the source give for TATTCAGA here?
**A.** 0.0473

**Q.** Which “PBM E-score” value does the source give for AAATGAGC here?
**A.** 0.058

**Q.** For CCTGGGAC, which “PBM E-score” value is on record?
**A.** -0.363

**Q.** Which “PBM E-score” value does the source give for AATTAGTG here?
**A.** 0.0657

**Q.** GATTCCGA was tested. Which “PBM E-score” value did it give?
**A.** 0.276

**Q.** With AGAAAATC as the sequence, how does the “PBM E-score” value read?
**A.** 0.0604

**Q.** For AGCGAATA, which “PBM E-score” value is on record?
**A.** 0.0298

**Q.** For GAGATTCA, which “PBM E-score” value is on record?
**A.** 0.238

**Q.** With ACATTCAT as the sequence, how does the “PBM E-score” value read?
**A.** 0.0768

**Q.** Which “PBM E-score” value does the source give for GGTAGGGA here?
**A.** -0.0117

**Q.** With CGTCATCC as the sequence, how does the “PBM E-score” value read?
**A.** -0.131

**Q.** For CGGAATCC, which “PBM E-score” value is on record?
**A.** -0.0704

**Q.** AATCACGA was tested. Which “PBM E-score” value did it give?
**A.** 0.347

**Q.** How did the “PBM E-score” value turn out when GCTAATTA was run?
**A.** 0.0849

**Q.** Which “PBM E-score” value does the source give for CTTAGGCC here?
**A.** -0.115

**Q.** Which “PBM E-score” value does the source give for GAGGACTA here?
**A.** 0.369

**Q.** With CACCCTGC as the sequence, how does the “PBM E-score” value read?
**A.** 0.118

**Q.** How did the “PBM E-score” value turn out when AGGTCATG was run?
**A.** 0.17

**Q.** Which “PBM E-score” value does the source give for TACGACGA here?
**A.** 0.071

**Q.** Which “PBM E-score” value does the source give for GAGTCAGA here?
**A.** 0.472

**Q.** For ACCCAACA, which “PBM E-score” value is on record?
**A.** -0.144

**Q.** For GAGCGCGC, which “PBM E-score” value is on record?
**A.** -0.194

**Q.** For GTGACTAA, which “PBM E-score” value is on record?
**A.** 0.488

**Q.** Which “PBM E-score” value does the source give for CACCGCAA here?
**A.** -0.0119

**Q.** With AAGATTCG as the sequence, how does the “PBM E-score” value read?
**A.** 0.205

**Q.** AACTGGCT was tested. Which “PBM E-score” value did it give?
**A.** -0.28

**Q.** For ACTACTCT, which “PBM E-score” value is on record?
**A.** 0.239

**Q.** How did the “PBM E-score” value turn out when CGTCAAAG was run?
**A.** 0.0679

**Q.** For AGTTTAGG, which “PBM E-score” value is on record?
**A.** 0.0907

**Q.** With CCAGCACC as the sequence, how does the “PBM E-score” value read?
**A.** -0.231

**Q.** AATCTGAC was tested. Which “PBM E-score” value did it give?
**A.** 0.23

**Q.** GACTATTA was tested. Which “PBM E-score” value did it give?
**A.** 0.379

**Q.** For GCATTTCC, which “PBM E-score” value is on record?
**A.** -0.0262

**Q.** For CATGACTA, which “PBM E-score” value is on record?
**A.** 0.491

**Q.** ACCGGAGA was tested. Which “PBM E-score” value did it give?
**A.** -0.00273

**Q.** With ATGCACCC as the sequence, how does the “PBM E-score” value read?
**A.** -0.0692

**Q.** AACGACAC was tested. Which “PBM E-score” value did it give?
**A.** -0.105

**Q.** Which “PBM E-score” value does the source give for GTGACTTA here?
**A.** 0.443

**Q.** CAATCACC was tested. Which “PBM E-score” value did it give?
**A.** 0.343

**Q.** Which “PBM E-score” value does the source give for ATGATTGG here?
**A.** 0.286

**Q.** ATGGCTTG was tested. Which “PBM E-score” value did it give?
**A.** -0.159

**Q.** GTACAGGA was tested. Which “PBM E-score” value did it give?
**A.** -0.0544

**Q.** With GCCCTTAA as the sequence, how does the “PBM E-score” value read?
**A.** -0.185

**Q.** AAGTCAAC was tested. Which “PBM E-score” value did it give?
**A.** 0.367

**Q.** GCTACTAA was tested. Which “PBM E-score” value did it give?
**A.** -0.101

**Q.** For GGCACTTA, which “PBM E-score” value is on record?
**A.** -0.212

**Q.** For AGTACTCC, which “PBM E-score” value is on record?
**A.** 0.171

**Q.** How did the “PBM E-score” value turn out when CTCAACCA was run?
**A.** 0.152

**Q.** Which “PBM E-score” value does the source give for ACGCCATC here?
**A.** -0.136

**Q.** How did the “PBM E-score” value turn out when CAGTCGCA was run?
**A.** 0.15

**Q.** Which “PBM E-score” value does the source give for GACTCTTA here?
**A.** 0.428

**Q.** Which “PBM E-score” value does the source give for CACTCTCC here?
**A.** -0.0733

**Q.** With AATCATGA as the sequence, how does the “PBM E-score” value read?
**A.** 0.43

**Q.** How did the “PBM E-score” value turn out when AATAAGAC was run?
**A.** 0.175

**Q.** Which “PBM E-score” value does the source give for AGACTCTA here?
**A.** 0.267

**Q.** With AAGACTCG as the sequence, how does the “PBM E-score” value read?
**A.** 0.373

**Q.** How did the “PBM E-score” value turn out when GGGCACCC was run?
**A.** -0.269

**Q.** AGAGTCCC was tested. Which “PBM E-score” value did it give?
**A.** 0.0408

**Q.** Which “PBM E-score” value does the source give for TAATCACA here?
**A.** 0.419

**Q.** How did the “PBM E-score” value turn out when GACTATGA was run?
**A.** 0.435

**Q.** For AGCGACTG, which “PBM E-score” value is on record?
**A.** 0.255

**Q.** How did the “PBM E-score” value turn out when CGAGTCGC was run?
**A.** 0.383

**Q.** TACTTACA was tested. Which “PBM E-score” value did it give?
**A.** -0.0596

**Q.** For ACCTGGAG, which “PBM E-score” value is on record?
**A.** 0.0449

**Q.** Which “PBM E-score” value does the source give for CACTCCTC here?
**A.** -0.206

**Q.** With CCTCACCC as the sequence, how does the “PBM E-score” value read?
**A.** -0.213

**Q.** Which “PBM E-score” value does the source give for CATGATCC here?
**A.** 0.0741

**Q.** With ACGGCCTG as the sequence, how does the “PBM E-score” value read?
**A.** -0.12

**Q.** How did the “PBM E-score” value turn out when GTGATTGA was run?
**A.** 0.401

**Q.** Which “PBM E-score” value does the source give for CGCACATC here?
**A.** 0.00301

**Q.** How did the “PBM E-score” value turn out when GAAGAGTA was run?
**A.** 0.0801

**Q.** For ACAATTAA, which “PBM E-score” value is on record?
**A.** 0.144

**Q.** With CGACTCTC as the sequence, how does the “PBM E-score” value read?
**A.** 0.381

**Q.** How did the “PBM E-score” value turn out when ATGATTCA was run?
**A.** 0.49

**Q.** For AGCAGTCG, which “PBM E-score” value is on record?
**A.** 0.065

**Q.** For CACTATAA, which “PBM E-score” value is on record?
**A.** -0.0109

**Q.** How did the “PBM E-score” value turn out when CCTGGACA was run?
**A.** -0.127

**Q.** CACAACTG was tested. Which “PBM E-score” value did it give?
**A.** -0.113

**Q.** How did the “PBM E-score” value turn out when CGAGACAC was run?
**A.** 0.13

**Q.** How did the “PBM E-score” value turn out when CATGAGCC was run?
**A.** 0.247

**Q.** With ACACCCAA as the sequence, how does the “PBM E-score” value read?
**A.** -0.0135

**Q.** With ATTAGCCG as the sequence, how does the “PBM E-score” value read?
**A.** -0.106

**Q.** GAGACATA was tested. Which “PBM E-score” value did it give?
**A.** 0.334

**Q.** AATCACCT was tested. Which “PBM E-score” value did it give?
**A.** 0.438
